Changes are numbered by the printed parent chain.
How the values were obtained:
[1] = target: T1, SALL4 ZFC4 R900W (HT-SELEX) (Mus musculus, UniProt Q8BX22 870-940, R900W); test: HT-SELEX; high values mean tight binding; settings: protein: recombinant; vector His6-GST; dsDNA, one strand shown
T1 sequence: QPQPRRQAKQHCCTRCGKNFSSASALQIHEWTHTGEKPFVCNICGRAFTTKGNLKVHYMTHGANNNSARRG
Outline: (§1)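 Binding signal is expressed as fold change in each canonical k-mer's read fraction over the initial random library. To obtain it, 1 µg of purified recombinant mouse SALL4 zinc finger cluster 4 (residues 870–940) was incubated for 10 min at room temperature with library DNA (1.5 µg first cycle, 200 ng later cycles) in 100 µl of 10 mM Tris–HCl pH 7.5, 50 mM NaCl, poly(dI-dC) and DTT. Ni2+ bead-captured complexes went through washing, PCR amplification and reselection for up to 6 cycles, in triplicate, before MiSeq sequencing and scanning for 6-mers.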

[2] = target: T2, SALL4 ZFC4 G921D (HT-SELEX) (Mus musculus, UniProt Q8BX22 870-940, G921D); test: HT-SELEX; high values mean tight binding; settings: protein: recombinant; vector His6-GST; dsDNA, one strand shown
T2 sequence: T1 sequence with W31R, G52D
Outline: as §1

Q: What does the source list for ACAGCC?
A: binding signal [1]: 0.328 ± 0.00712 fold-change vs cycle 0; binding signal [2]: 0.462 ± 0.0935 fold-change vs cycle 0

Q: Which results are given for GCGAGA?
A: binding signal [1]: 0.334 ± 0.0226 fold-change vs cycle 0; binding signal [2]: 0.472 ± 0.0669 fold-change vs cycle 0

Q: Which results are given for CCCGGA?
A: binding signal [1]: 0.231 ± 0.0171 fold-change vs cycle 0; binding signal [2]: 0.334 ± 0.0568 fold-change vs cycle 0

Q: Which results are given for GAGCGA?
A: binding signal [1]: 0.326 ± 0.0151 fold-change vs cycle 0; binding signal [2]: 0.483 ± 0.0727 fold-change vs cycle 0

Q: With ACCGCG as the sequence, how does the binding signal [1] read?
A: 0.099 ± 0.00138 fold-change vs cycle 0

Q: And the binding signal [2]?
A: 0.205 ± 0.0665 fold-change vs cycle 0

Q: For AGCGTC, which binding signal [1] is on record?
A: 0.301 ± 0.0204 fold-change vs cycle 0

Q: What about the binding signal [2] of the same sequence?
A: 0.444 ± 0.0717 fold-change vs cycle 0

Q: What does the source list for GCCCTA?
A: binding signal [1]: 0.353 ± 0.0173 fold-change vs cycle 0; binding signal [2]: 0.496 ± 0.0842 fold-change vs cycle 0

Q: How did the binding signal [1] turn out when GCAGCC was run?
A: 0.112 ± 0.0161 fold-change vs cycle 0

Q: And the binding signal [2]?
A: 0.221 ± 0.0775 fold-change vs cycle 0

Q: Which results are given for ACGGCA?
A: binding signal [1]: 0.221 ± 0.00749 fold-change vs cycle 0; binding signal [2]: 0.353 ± 0.0815 fold-change vs cycle 0

Q: For GGGGAC, which binding signal [1] is on record?
A: 0.299 ± 0.0209 fold-change vs cycle 0

Q: And the binding signal [2]?
A: 0.403 ± 0.0552 fold-change vs cycle 0

Q: What does the source list for CACCGC?
A: binding signal [1]: 0.132 ± 0.00669 fold-change vs cycle 0; binding signal [2]: 0.239 ± 0.0797 fold-change vs cycle 0

Q: Which binding signal [1] does the source give for CGCGAC here?
A: 0.088 ± 0.0103 fold-change vs cycle 0

Q: What about the binding signal [2] of the same sequence?
A: 0.202 ± 0.0599 fold-change vs cycle 0

Q: How did the binding signal [1] turn out when GCGTCA was run?
A: 0.266 ± 0.00412 fold-change vs cycle 0

Q: And the binding signal [2]?
A: 0.39 ± 0.0541 fold-change vs cycle 0

Q: GGCACC was tested. Which binding signal [1] did it give?
A: 0.163 ± 0.0146 fold-change vs cycle 0

Q: What about the binding signal [2] of the same sequence?
A: 0.28 ± 0.0664 fold-change vs cycle 0

Q: What does the source list for GCGGCA?
A: binding signal [1]: 0.0597 ± 0.00711 fold-change vs cycle 0; binding signal [2]: 0.158 ± 0.0724 fold-change vs cycle 0

Q: With GAACGC as the sequence, how does the binding signal [1] read?
A: 0.308 ± 0.012 fold-change vs cycle 0

Q: What about the binding signal [2] of the same sequence?
A: 0.446 ± 0.0568 fold-change vs cycle 0

Q: What does the source list for CCAGCA?
A: binding signal [1]: 0.359 ± 0.0242 fold-change vs cycle 0; binding signal [2]: 0.477 ± 0.0744 fold-change vs cycle 0

Q: For CCCGGG, which binding signal [1] is on record?
A: 0.132 ± 0.0102 fold-change vs cycle 0

Q: What about the binding signal [2] of the same sequence?
A: 0.234 ± 0.0711 fold-change vs cycle 0

Q: Which results are given for CACGCG?
A: binding signal [1]: 0.116 ± 0.0104 fold-change vs cycle 0; binding signal [2]: 0.214 ± 0.0541 fold-change vs cycle 0

Q: How did the binding signal [1] turn out when AAGCCG was run?
A: 0.241 ± 0.0209 fold-change vs cycle 0

Q: What about the binding signal [2] of the same sequence?
A: 0.357 ± 0.0555 fold-change vs cycle 0

Q: For CGCACC, which binding signal [1] is on record?
A: 0.132 ± 0.00899 fold-change vs cycle 0

Q: And the binding signal [2]?
A: 0.24 ± 0.0749 fold-change vs cycle 0

Q: GCGCGC was tested. Which binding signal [1] did it give?
A: 0.0165 ± 0.00409 fold-change vs cycle 0

Q: And the binding signal [2]?
A: 0.0747 ± 0.0529 fold-change vs cycle 0

Q: With GCGACC as the sequence, how does the binding signal [1] read?
A: 0.112 ± 0.0125 fold-change vs cycle 0

Q: And the binding signal [2]?
A: 0.237 ± 0.0806 fold-change vs cycle 0

Q: What does the source list for AGGCCT?
A: binding signal [1]: 0.384 ± 0.0275 fold-change vs cycle 0; binding signal [2]: 0.516 ± 0.0785 fold-change vs cycle 0

Q: For TCGGCA, which binding signal [1] is on record?
A: 0.208 ± 0.0109 fold-change vs cycle 0

Q: And the binding signal [2]?
A: 0.351 ± 0.0637 fold-change vs cycle 0

Q: What does the source list for CCTGCG?
A: binding signal [1]: 0.145 ± 0.0224 fold-change vs cycle 0; binding signal [2]: 0.246 ± 0.0829 fold-change vs cycle 0

Q: Which results are given for CCACGG?
A: binding signal [1]: 0.219 ± 0.0185 fold-change vs cycle 0; binding signal [2]: 0.334 ± 0.0695 fold-change vs cycle 0

Q: CGACGC was tested. Which binding signal [1] did it give?
A: 0.0904 ± 0.00963 fold-change vs cycle 0

Q: And the binding signal [2]?
A: 0.193 ± 0.0701 fold-change vs cycle 0

Q: With CCCTGC as the sequence, how does the binding signal [1] read?
A: 0.219 ± 0.0265 fold-change vs cycle 0

Q: And the binding signal [2]?
A: 0.323 ± 0.0875 fold-change vs cycle 0

Q: Which binding signal [1] does the source give for AGGGCC here?
A: 0.158 ± 0.0102 fold-change vs cycle 0

Q: What about the binding signal [2] of the same sequence?
A: 0.28 ± 0.0679 fold-change vs cycle 0

Q: With GCGCGA as the sequence, how does the binding signal [1] read?
A: 0.0544 ± 0.00435 fold-change vs cycle 0

Q: What about the binding signal [2] of the same sequence?
A: 0.152 ± 0.0576 fold-change vs cycle 0

Q: ACCGGC was tested. Which binding signal [1] did it give?
A: 0.106 ± 0.00697 fold-change vs cycle 0

Q: And the binding signal [2]?
A: 0.227 ± 0.0683 fold-change vs cycle 0

Q: Which binding signal [1] does the source give for GAACTA here?
A: 1.48 ± 0.0646 fold-change vs cycle 0

Q: What about the binding signal [2] of the same sequence?
A: 1.37 ± 0.112 fold-change vs cycle 0

Q: What does the source list for GCGTCC?
A: binding signal [1]: 0.152 ± 0.014 fold-change vs cycle 0; binding signal [2]: 0.258 ± 0.0705 fold-change vs cycle 0

Q: Which binding signal [1] does the source give for GTCCGA here?
A: 0.371 ± 0.00646 fold-change vs cycle 0

Q: And the binding signal [2]?
A: 0.506 ± 0.055 fold-change vs cycle 0

Q: How did the binding signal [1] turn out when CCGGAC was run?
A: 0.195 ± 0.02 fold-change vs cycle 0

Q: What about the binding signal [2] of the same sequence?
A: 0.305 ± 0.0661 fold-change vs cycle 0

Q: With CAGCCC as the sequence, how does the binding signal [1] read?
A: 0.16 ± 0.0179 fold-change vs cycle 0

Q: What about the binding signal [2] of the same sequence?
A: 0.287 ± 0.0742 fold-change vs cycle 0

Q: GGCAGA was tested. Which binding signal [1] did it give?
A: 0.306 ± 0.0166 fold-change vs cycle 0

Q: What about the binding signal [2] of the same sequence?
A: 0.438 ± 0.0703 fold-change vs cycle 0

Q: How did the binding signal [1] turn out when CGCTAC was run?
A: 0.3 ± 0.026 fold-change vs cycle 0

Q: What about the binding signal [2] of the same sequence?
A: 0.426 ± 0.0556 fold-change vs cycle 0

Q: How did the binding signal [1] turn out when AGCGAC was run?
A: 0.253 ± 0.0224 fold-change vs cycle 0

Q: What about the binding signal [2] of the same sequence?
A: 0.41 ± 0.0789 fold-change vs cycle 0

Q: For GACCCC, which binding signal [1] is on record?
A: 0.276 ± 0.00974 fold-change vs cycle 0

Q: And the binding signal [2]?
A: 0.391 ± 0.051 fold-change vs cycle 0

Q: Which binding signal [1] does the source give for GAGCCA here?
A: 0.301 ± 0.00918 fold-change vs cycle 0

Q: And the binding signal [2]?
A: 0.466 ± 0.0659 fold-change vs cycle 0

Q: With AGCGTG as the sequence, how does the binding signal [1] read?
A: 0.35 ± 0.0043 fold-change vs cycle 0

Q: What about the binding signal [2] of the same sequence?
A: 0.476 ± 0.0501 fold-change vs cycle 0

Q: Which results are given for CCCCCA?
A: binding signal [1]: 0.312 ± 0.0194 fold-change vs cycle 0; binding signal [2]: 0.423 ± 0.0709 fold-change vs cycle 0

Q: Which results are given for CAACGC?
A: binding signal [1]: 0.263 ± 0.00747 fold-change vs cycle 0; binding signal [2]: 0.409 ± 0.0649 fold-change vs cycle 0

Q: GCCGAC was tested. Which binding signal [1] did it give?
A: 0.0865 ± 0.0114 fold-change vs cycle 0

Q: And the binding signal [2]?
A: 0.204 ± 0.0612 fold-change vs cycle 0

Q: How did the binding signal [1] turn out when CCGAGC was run?
A: 0.158 ± 0.00799 fold-change vs cycle 0

Q: What about the binding signal [2] of the same sequence?
A: 0.273 ± 0.0808 fold-change vs cycle 0

Q: Which binding signal [1] does the source give for CGAACG here?
A: 0.36 ± 0.0176 fold-change vs cycle 0

Q: And the binding signal [2]?
A: 0.474 ± 0.087 fold-change vs cycle 0

Q: With ACCGGG as the sequence, how does the binding signal [1] read?
A: 0.239 ± 0.0269 fold-change vs cycle 0

Q: What about the binding signal [2] of the same sequence?
A: 0.357 ± 0.0693 fold-change vs cycle 0

Q: Which binding signal [1] does the source give for CCTCGC here?
A: 0.171 ± 0.0115 fold-change vs cycle 0

Q: And the binding signal [2]?
A: 0.295 ± 0.0773 fold-change vs cycle 0

Q: For GCCGGA, which binding signal [1] is on record?
A: 0.106 ± 0.00682 fold-change vs cycle 0

Q: What about the binding signal [2] of the same sequence?
A: 0.224 ± 0.0644 fold-change vs cycle 0

Q: CGCGTA was tested. Which binding signal [1] did it give?
A: 0.224 ± 0.0194 fold-change vs cycle 0

Q: And the binding signal [2]?
A: 0.34 ± 0.0644 fold-change vs cycle 0

Q: Which results are given for CGCGCC?
A: binding signal [1]: 0.0255 ± 0.00279 fold-change vs cycle 0; binding signal [2]: 0.0934 ± 0.0574 fold-change vs cycle 0

Q: Which results are given for CCTCCG?
A: binding signal [1]: 0.252 ± 0.0142 fold-change vs cycle 0; binding signal [2]: 0.367 ± 0.0686 fold-change vs cycle 0

Q: Which results are given for AGCGGG?
A: binding signal [1]: 0.168 ± 0.0263 fold-change vs cycle 0; binding signal [2]: 0.277 ± 0.0671 fold-change vs cycle 0

Q: For CGGAGC, which binding signal [1] is on record?
A: 0.166 ± 0.00611 fold-change vs cycle 0

Q: What about the binding signal [2] of the same sequence?
A: 0.286 ± 0.0677 fold-change vs cycle 0

Q: What does the source list for CAAGCC?
A: binding signal [1]: 0.349 ± 0.0256 fold-change vs cycle 0; binding signal [2]: 0.491 ± 0.0577 fold-change vs cycle 0

— publication PMC9838217, “Structure of SALL4 zinc finger domain reveals link between AT-rich DNA binding and Okihiro syndrome”
